From PubChem BioAssay (Tox21)
Several values for one entry are separate records, joined by “and”; a condition that tells them apart may be missing. Equal values may be shown once. Inconclusive results are not listed. Activity calls are given as the source filed them. The call rests on the fitted dose curve; in most records, active means well fitted curve in the direction sought with a large enough effect in the repeat runs; inconclusive means weak or mixed curves; inactive means no such curve, though single readings can be large; an effect the other way counts as inactive or inconclusive.

Experiments:
[1] = Caspase-3/7 induction in HepG2 cells by small molecules, qHTS assay (AID 1346978); further: nearly all actives have a fitted effect of over 15% in size
How it was run: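 Wild-type HepG2 cells (2,000/well) were settled 5 h at 37 C, 5% CO2, then exposed to compounds in DMSO for 17 h. Caspase-3/7 activity was read by luminescence 30 min after adding Caspase-Glo 3/7 reagent at room temperature.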

[2] = Caspase-3/7 induction in CHO-K1 cells by small molecules, qHTS cell viability counter screen (AID 1346979); further: nearly all actives have a fitted effect of over 35% in size; further: potency means the concentration at half of the fitted maximal effect
How it was run: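 Following a 5hr settling period, CHO-K1 cells at 1,500 per well received DMSO-dissolved compounds. Cell viability was quantified 16hr later by CellTiter-Fluor fluorescence, measured after 1hr with reagent at 37C.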

[3] = Caspase-3/7 induction in CHO-K1 cells by small molecules, qHTS assay (AID 1346980); further: nearly all actives have a fitted effect of over 15% in size
How it was run: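 Wild-type cells were seeded at 1,500 per well and settled 5 hr at 37 C, 5% CO2, then exposed to DMSO-dissolved compounds for 17 hr. Caspase-Glo 3/7 reagent was added, and luminescence was read after 30min at room temperature.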

[4] = Caspase-3/7 induction in HepG2 cells by small molecules, qHTS cell viability counter screen (AID 1346981); further: nearly all actives have a fitted effect of over 30% in size; further: potency means the concentration at half of the fitted maximal effect; on activity change, negative = cytotoxicity: series mostly up to about 92 µM
How it was run: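 The parent HepG2 line is plated at 2,000 cells per well and rested 5 hr before compound pinning from DMSO stocks. Following a 16-hr treatment at 37 C, a fluorogenic live-cell substrate (CellTiter-Fluor) reports viability after 1 hr.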

[5] = molecular target: Nuclear receptor subfamily 1 group I member 2 (Rattus norvegicus) (UniProt Q9R1A7); assay: Rat pregnane X receptor (rPXR) activation by small molecules, qHTS assay (AID 1346983); conditions: rPXR luciferase reporter cells, One-Glo luminescence, 24 h; max activation: hits give high values; further: nearly all actives have a fitted effect of over 20% in size
How it was run: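 Cell-based rPXR luciferase reporter assay, 2,000 cells per well, rested 5hr at 37 C before compound addition in DMSO, then 24 hr at 37 C. One-Glo reagent was added and luminescence read after 30 min at room temperature.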

[6] = molecular target: Nuclear receptor subfamily 1 group I member 2 (Homo sapiens) (UniProt O75469); assay: CYP3A4 induction through human pregnane X receptor (PXR) by small molecules, qHTS assay (AID 1346984); further: nearly all actives have a fitted effect of over 40% in size
How it was run: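 Human PXR activation is tracked via CYP3A4 promoter-luciferase in DPX-2 (HepG2) cells. Compounds treat cells for 24hr at 37C, and luminescence is read after One-Glo.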

[7] = molecular target: Nuclear receptor subfamily 1 group I member 2 (Homo sapiens) (UniProt O75469); assay: Human pregnane X receptor (PXR) activation by small molecules, qHTS assay (AID 1346985); further: nearly all actives have a fitted effect of over 40% in size
How it was run: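 DPX-2 cells (HepG2 co-transfected with a PXR response element and a CYP3A4-promoter luciferase construct) were seeded at 2,000 per well, rested 5 hr at 37C, then exposed to DMSO-dissolved compounds for 24 hr. Activation was read as luciferase luminescence.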

[8] = molecular target: Cytochrome P450 2D6 (Homo sapiens) (UniProt P10635); assay: Cytochrome P450 Family 2 Subfamily D Member 6 (CYP2D6) small molecule antagonists: luciferase reporter qHTS assay (AID 1671196); further: series mostly up to about 120 µM; nearly all actives have a fitted effect of over 50% in size
How it was run: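 Quantitative HTS of Tox21 chemicals against CYP2D6 using a luminescent proluciferin substrate. After NADPH addition, 1 h room-temperature reaction; luminescence recorded 20 min post detection reagent.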

[9] = molecular target: Cytochrome P450 2C9 (Homo sapiens) (UniProt P11712); assay: Cytochrome P450 Family 2 Subfamily C Member 9 (CYP2C9) small molecule antagonists: luciferase reporter qHTS assay (AID 1671198); further: nearly all actives have a fitted effect of over 50% in size; further: potency means the concentration at half of the fitted maximal effect; on activity change, negative = inhibition: series mostly up to about 120 µM
How it was run: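 CYP2C9 activity was measured with a P450-Glo proluciferin substrate. Enzyme–substrate mix was held with compound for 10 min at room temperature, then NADPH regeneration solution was added for 1 h at 37C. Luciferin product was read as luminescence.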

[10] = molecular target: Cytochrome P450 1A2 (Homo sapiens) (UniProt P05177); assay: Cytochrome P450 Family 1 Subfamily A Member 2 (CYP1A2) small molecule antagonists: luciferase reporter qHTS assay (AID 1671199); further: series mostly up to about 120 µM; nearly all actives have a fitted effect of over 50% in size
How it was run: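 Quantitative high-throughput format using the P450-Glo CYP1A2 system. Reaction initiated by NADPH regeneration solution, 1 h at room temperature, then stopped with detection reagent; luminescence measured 20 min later.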

[11] = molecular target: Voltage-gated inwardly rectifying potassium channel KCNH2 (Homo sapiens) (UniProt Q12809); assay: Human Ether-a-go-go-Related Gene (hERG) channel small molecule antagonists: fluorescence cell-based qHTS assay (AID 1671200); further: nearly all actives have a fitted effect of over 50% in size; further: potency means the concentration at half of the fitted maximal effect;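 on activity change, negative = inhibition: hERG-expressing U2OS cells given a thallium stimulus after FluxOR II dye loading; series mostly up to about 77 µM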
How it was run: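 In this thallium-flux screen, overnight-cultured U2OS cells bearing the channel are dye-loaded in darkness for an hour, rested 10 min at room temperature, and then monitored kinetically at 480/540 nm for two minutes post-stimulus.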

[12] = molecular target: Cytochrome P450 3A4 (Homo sapiens) (UniProt P08684); assay: Cytochrome P450 Family 3 Subfamily A Member 4 (CYP3A4) small molecule antagonists: luciferase reporter qHTS assay (AID 1671201)
How it was run: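 CYP3A4 activity was followed with a P450-Glo proluciferin substrate. Test compounds in DMSO were preincubated 10 min; NADPH regeneration then ran 1 h, and light output was read 20 min after detection reagent.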

[13] = molecular target: Cytochrome P450 2C19 (Homo sapiens) (UniProt P33261); assay: Cytochrome P450 Family 2 Subfamily C Member 19 (CYP2C19) small molecule antagonists: luciferase reporter qHTS assay (AID 1671197); further: nearly all actives have a fitted effect of over 65% in size; further: potency means the concentration at half of the fitted maximal effect; on activity change, negative = inhibition: series mostly up to about 120 µM
How it was run: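 Quantitative high-throughput screen of the Tox21 library using CYP2C19 with proluciferin substrate. Reaction: NADPH regeneration, 37C, 1 h, after 10 min compound preincubation at room temperature. Readout: luminescence.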
On the % scale 0 is the no-effect control and ±100 the full control effect.

Sequence of Cytochrome P450 3A4 (Homo sapiens) (P08684 whole entry, looked up): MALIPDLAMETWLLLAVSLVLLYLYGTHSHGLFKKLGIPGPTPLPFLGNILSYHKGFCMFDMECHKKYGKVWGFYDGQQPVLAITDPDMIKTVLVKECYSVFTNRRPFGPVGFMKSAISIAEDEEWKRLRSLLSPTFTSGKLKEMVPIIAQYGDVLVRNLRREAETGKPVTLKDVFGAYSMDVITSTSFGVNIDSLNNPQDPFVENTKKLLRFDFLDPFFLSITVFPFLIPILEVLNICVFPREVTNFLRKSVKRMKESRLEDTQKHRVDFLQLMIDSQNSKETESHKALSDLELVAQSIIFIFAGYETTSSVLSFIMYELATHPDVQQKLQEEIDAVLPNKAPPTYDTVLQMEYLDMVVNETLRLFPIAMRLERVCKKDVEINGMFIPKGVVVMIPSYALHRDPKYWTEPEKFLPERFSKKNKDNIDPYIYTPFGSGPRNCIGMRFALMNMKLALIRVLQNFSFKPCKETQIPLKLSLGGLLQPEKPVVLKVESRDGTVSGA
Sequence of Cytochrome P450 2C9 (Homo sapiens) (P11712 whole entry, looked up): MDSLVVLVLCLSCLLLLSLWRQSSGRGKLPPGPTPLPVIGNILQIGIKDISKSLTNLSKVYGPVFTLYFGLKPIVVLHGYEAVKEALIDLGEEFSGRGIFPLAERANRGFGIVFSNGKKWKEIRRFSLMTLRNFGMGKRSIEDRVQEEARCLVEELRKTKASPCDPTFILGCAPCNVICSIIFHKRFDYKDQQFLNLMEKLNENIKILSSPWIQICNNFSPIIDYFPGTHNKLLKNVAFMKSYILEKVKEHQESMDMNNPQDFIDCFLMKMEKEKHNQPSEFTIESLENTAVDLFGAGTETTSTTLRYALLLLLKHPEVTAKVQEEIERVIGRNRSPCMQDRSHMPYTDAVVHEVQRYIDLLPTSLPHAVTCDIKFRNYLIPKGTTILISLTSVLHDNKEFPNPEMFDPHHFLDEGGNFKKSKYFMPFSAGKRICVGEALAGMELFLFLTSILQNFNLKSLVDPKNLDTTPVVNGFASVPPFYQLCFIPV
Sequence of Nuclear receptor subfamily 1 group I member 2 (Rattus norvegicus) (Q9R1A7 whole entry, looked up): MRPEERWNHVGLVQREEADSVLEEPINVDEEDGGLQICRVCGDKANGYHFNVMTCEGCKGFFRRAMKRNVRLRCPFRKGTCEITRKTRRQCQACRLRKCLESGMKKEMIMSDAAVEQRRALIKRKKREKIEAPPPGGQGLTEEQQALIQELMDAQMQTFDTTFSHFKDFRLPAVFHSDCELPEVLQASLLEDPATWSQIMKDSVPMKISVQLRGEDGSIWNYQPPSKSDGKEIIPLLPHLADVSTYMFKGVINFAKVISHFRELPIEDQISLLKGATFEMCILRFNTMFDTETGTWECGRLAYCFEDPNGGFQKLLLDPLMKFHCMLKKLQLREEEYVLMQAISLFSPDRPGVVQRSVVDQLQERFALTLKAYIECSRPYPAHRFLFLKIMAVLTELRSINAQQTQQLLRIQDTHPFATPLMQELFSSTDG
Sequence of Cytochrome P450 2D6 (Homo sapiens) (P10635 whole entry, looked up): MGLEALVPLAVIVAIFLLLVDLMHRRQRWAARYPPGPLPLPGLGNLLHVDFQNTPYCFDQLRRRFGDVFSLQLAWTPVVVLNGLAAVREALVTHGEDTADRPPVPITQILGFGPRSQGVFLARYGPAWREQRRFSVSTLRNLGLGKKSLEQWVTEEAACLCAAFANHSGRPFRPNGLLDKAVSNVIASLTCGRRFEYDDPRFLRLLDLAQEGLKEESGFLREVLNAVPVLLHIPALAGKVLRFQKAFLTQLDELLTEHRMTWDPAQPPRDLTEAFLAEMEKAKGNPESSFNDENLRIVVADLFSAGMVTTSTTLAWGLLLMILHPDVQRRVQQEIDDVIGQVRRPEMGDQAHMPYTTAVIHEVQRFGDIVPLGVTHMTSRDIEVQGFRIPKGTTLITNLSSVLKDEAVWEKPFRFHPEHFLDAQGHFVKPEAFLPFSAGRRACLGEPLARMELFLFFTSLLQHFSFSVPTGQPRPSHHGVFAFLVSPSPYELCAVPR
Sequence of Voltage-gated inwardly rectifying potassium channel KCNH2 (Homo sapiens) (Q12809 whole entry, looked up): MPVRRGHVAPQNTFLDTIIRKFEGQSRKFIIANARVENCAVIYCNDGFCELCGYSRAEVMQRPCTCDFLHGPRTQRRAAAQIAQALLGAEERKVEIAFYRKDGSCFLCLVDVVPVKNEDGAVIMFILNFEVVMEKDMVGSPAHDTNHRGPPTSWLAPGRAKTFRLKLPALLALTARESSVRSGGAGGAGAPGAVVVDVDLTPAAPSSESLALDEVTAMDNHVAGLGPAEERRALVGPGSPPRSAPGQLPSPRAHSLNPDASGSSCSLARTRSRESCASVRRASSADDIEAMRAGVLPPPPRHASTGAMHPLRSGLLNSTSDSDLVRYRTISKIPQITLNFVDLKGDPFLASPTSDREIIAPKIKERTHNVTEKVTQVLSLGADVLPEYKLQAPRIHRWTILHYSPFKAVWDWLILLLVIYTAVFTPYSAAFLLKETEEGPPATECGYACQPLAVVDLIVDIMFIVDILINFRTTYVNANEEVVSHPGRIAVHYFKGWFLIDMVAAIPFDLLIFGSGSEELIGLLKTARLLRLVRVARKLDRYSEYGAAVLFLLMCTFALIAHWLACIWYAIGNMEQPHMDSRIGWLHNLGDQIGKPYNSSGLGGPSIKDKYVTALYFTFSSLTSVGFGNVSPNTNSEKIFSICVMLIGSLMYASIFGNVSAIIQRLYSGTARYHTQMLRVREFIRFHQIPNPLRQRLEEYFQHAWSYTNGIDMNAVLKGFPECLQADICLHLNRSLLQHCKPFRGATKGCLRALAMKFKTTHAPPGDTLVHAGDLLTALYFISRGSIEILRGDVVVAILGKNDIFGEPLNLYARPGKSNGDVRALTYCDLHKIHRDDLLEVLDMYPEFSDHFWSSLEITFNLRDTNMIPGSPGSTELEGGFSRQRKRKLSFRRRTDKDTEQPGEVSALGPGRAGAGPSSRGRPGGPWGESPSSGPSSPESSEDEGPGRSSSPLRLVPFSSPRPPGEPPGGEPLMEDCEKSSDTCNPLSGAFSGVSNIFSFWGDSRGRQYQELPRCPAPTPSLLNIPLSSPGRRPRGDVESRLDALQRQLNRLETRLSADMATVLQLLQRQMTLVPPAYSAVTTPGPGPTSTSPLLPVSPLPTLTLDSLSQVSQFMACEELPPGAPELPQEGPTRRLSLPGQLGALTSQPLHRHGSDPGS
Sequence of Cytochrome P450 2C19 (Homo sapiens) (P33261 whole entry, looked up): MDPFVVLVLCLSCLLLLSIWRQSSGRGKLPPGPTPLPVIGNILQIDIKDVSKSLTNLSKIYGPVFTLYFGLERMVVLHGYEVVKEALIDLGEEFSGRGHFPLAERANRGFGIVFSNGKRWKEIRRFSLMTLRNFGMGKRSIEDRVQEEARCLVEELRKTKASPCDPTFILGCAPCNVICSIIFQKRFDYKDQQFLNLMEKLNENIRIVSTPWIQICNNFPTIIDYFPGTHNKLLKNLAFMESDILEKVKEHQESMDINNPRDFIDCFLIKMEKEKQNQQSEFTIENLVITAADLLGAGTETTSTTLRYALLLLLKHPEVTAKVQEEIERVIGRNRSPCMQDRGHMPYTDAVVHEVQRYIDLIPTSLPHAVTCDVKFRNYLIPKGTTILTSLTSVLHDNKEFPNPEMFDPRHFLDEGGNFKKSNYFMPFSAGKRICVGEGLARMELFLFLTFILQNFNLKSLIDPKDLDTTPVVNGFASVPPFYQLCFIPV
Sequence of Cytochrome P450 1A2 (Homo sapiens) (P05177 whole entry, looked up): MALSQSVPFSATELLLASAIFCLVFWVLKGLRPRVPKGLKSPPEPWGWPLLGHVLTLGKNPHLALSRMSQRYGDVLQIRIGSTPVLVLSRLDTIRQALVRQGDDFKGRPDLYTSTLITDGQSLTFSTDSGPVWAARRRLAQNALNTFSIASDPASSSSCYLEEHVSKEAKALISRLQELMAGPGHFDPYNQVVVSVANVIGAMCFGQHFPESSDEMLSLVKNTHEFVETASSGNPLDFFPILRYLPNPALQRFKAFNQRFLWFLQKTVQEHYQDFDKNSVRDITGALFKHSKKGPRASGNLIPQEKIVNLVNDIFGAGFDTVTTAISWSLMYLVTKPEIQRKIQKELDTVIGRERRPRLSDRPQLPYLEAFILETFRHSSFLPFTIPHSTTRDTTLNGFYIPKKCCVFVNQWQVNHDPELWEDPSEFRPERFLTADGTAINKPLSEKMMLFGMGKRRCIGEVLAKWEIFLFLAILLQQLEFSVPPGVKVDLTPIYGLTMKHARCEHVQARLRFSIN

CC(=O)Nc1ccc(/C=N/NC(N)=S)cc1
inactive: outcome [1] | Potency [2] | Potency [3] | Potency [4] | max activation [5] -4.57% and -9.49% | Potency [6] | Potency [7] | Potency [8] | Potency [9] | Potency [10] | Potency [11] | Potency [12]

CC(C)(C)c1ccc(S)cc1
inactive: outcome [1] | Potency [2] | Potency [3] | Potency [4] | Potency [8] | Potency [12]
active: Potency [13] 50.2 µM | Potency [9] 31.7 µM

O=C(O)/C=C/c1cnc[nH]1
active: Potency [13] 79.8 µM
inactive: outcome [1] | Potency [2] | Potency [3] | Potency [4] | Potency [11] | Potency [12]

CN(C)C/C=C(/c1ccc(Br)cc1)c1cccnc1
inactive: outcome [1] | Potency [2] | Potency [3] | Potency [4] | max activation [5] -0.374%
active: Potency [11] 13.4 µM

Cc1cccc(C(C)(C)C)c1O
inactive: outcome [1] | Potency [2] | Potency [3] | Potency [4] | Potency [8] | Potency [11]

N#Cc1c(F)cccc1F
inactive: outcome [1] | Potency [2] | Potency [3] | Potency [4] | Potency [8] | Potency [13] | Potency [9] | Potency [11] | Potency [12]

Cc1cc(C)c(S(=O)(=O)O)cc1N=Nc1cc(S(=O)(=O)O)c2ccccc2c1O
inactive: outcome [1] | Potency [3] | Potency [11] | Potency [12]
active: Potency [2] 30.6 µM | Potency [4] 34.4 µM | Potency [9] 63.3 µM

CCN(CCO)CCCC(C)Nc1ccnc2cc(Cl)ccc12 (stereo not given)
inactive: caspase activation [1] 0.0326% [at 8.39 µM] | activity change, negative = cytotoxicity [2] 0.797% [at 8.39 µM] | caspase-3/7 activation [3] -0.893% [at 8.39 µM] | activity change, negative = cytotoxicity [4] 3.29% [at 8.39 µM] | max activation [5] -3.7% | activity change, negative = inhibition [11] 9.57% [at 6.97 µM]

COCCO
inactive: outcome [1] | Potency [2] | Potency [3] | Potency [4] | Potency [8] | Potency [13] | Potency [9] | Potency [10] | Potency [12]
